The nature of experiment [1]: antimalarial activity against Dd2 strain (AID 2302;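 active = growth inhibition above 50% at the single 2 µM test dose, taken to imply half-maximal potency below 2 µM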;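 note: 0% = DMSO untreated growth and 100% = chloroquine plus artemisinin killed control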). The note with it: P. falciparum Dd2 in RBCs, LDH growth readout, 72 h; at 2 µM; stronger effect = higher value.
Experiment [2] is described as follows: HepG2 cytotoxicity, primary screen, cytotoxicity control for P. falciparum antimalarial project, cell-based, ATP luminescence (AID 2303;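 active = inhibition above 50%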;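 note: 0% = DMSO wells and 100% = digitonin-killed cells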). The note with it: HepG2 viability, 24-48 h, at 10 µM, stronger effect = higher value.
The target in experiment [3] is L-lactate dehydrogenase (Plasmodium falciparum (isolate CDC / Honduras)) (UniProt Q27743). Kind of experiment: PfLDH activity inhibition – cell lysate, 3D7 strain, counter-screen for P. falciparum growth inhibition project (AID 2304).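 Note: 0% = vehicle and 100% = reference inhibitor.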 The note with it: P. falciparum 3D7 crude extract, LDH APAD/NBT absorbance; at 2 µM; stronger effect = higher value. (In general: The purpose of a counterscreen is to sort out artefacts and off-target activity.)

Experiment [4] is described as follows: inhibition of 3D7 malaria parasite growth – strain 3D7 (AID 2306).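 Note: 0% = DMSO wells and 100% = chloroquine plus artemisinin control wells.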 The note with it: P. falciparum 3D7 erythrocytic growth, LDH absorbance, 72 h; at 2 µM; stronger effect = higher value.
Experiment [5] deals with Calcium-dependent protein kinase 1 (Plasmodium falciparum (isolate 3D7)) (UniProt P62344). The experiment in a line: PfCDPK1 kinase inhibitors, biochemical, TCAMS library (AID 1159585; cut-off not given, nearly all actives have IC50 up to about 0.98 µM;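 note: inhibitors leave more ATP so luminescence rises with inhibition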). Conditions: recombinant PfCDPK1, Kinase-Glo ATP depletion luminescence.
In experiment [6] the target is Plasmodium falciparum protein kinase 6 (PK6, PF3D7_1337100) (UniProt Q8IDW1). The experiment in a line: PfPK6 kinase inhibitors, biochemical, TCAMS library (AID 1159586). Conditions: recombinant PfPK6, Kinase-Glo ATP depletion luminescence.
The target of experiment [7] is Protein kinase 7 (PK7), Plasmodium falciparum 3D7 (PF3D7_0213400) (UniProt Q7YTF7). Kind of experiment: inhibition of Plasmodium PK7 catalytic activity – biochemical, TCAMS antimalarial set, Kinase-Glo luminescence (AID 1159587). Conditions: recombinant PfPK7, Kinase-Glo ATP depletion luminescence.
The target of experiment [8] is Calcium-dependent protein kinase 4 (Plasmodium falciparum (isolate 3D7)) (UniProt Q8IBS5). Kind of experiment: PfCDPK4 kinase inhibitors, biochemical, TCAMS library (AID 1159588; cut-off not given, nearly all actives have IC50 up to about 0.91 µM). The note with it: recombinant PfCDPK4, Kinase-Glo ATP depletion luminescence. Background: In Kinase-Glo more light means more ATP remaining.

The values that follow come from PubChem BioAssay.

Unmarked numbers belong to inactive results. For some assays here: Measured potencies and affinities stand elsewhere. Calls of active or inactive are those of the source. Unless noted, the rule behind the calls is not given here.

One may read the inhibition as the relative decrease from the control value, in per cent.

Sequence of L-lactate dehydrogenase (Plasmodium falciparum (isolate CDC / Honduras)) (Q27743 whole entry, looked up): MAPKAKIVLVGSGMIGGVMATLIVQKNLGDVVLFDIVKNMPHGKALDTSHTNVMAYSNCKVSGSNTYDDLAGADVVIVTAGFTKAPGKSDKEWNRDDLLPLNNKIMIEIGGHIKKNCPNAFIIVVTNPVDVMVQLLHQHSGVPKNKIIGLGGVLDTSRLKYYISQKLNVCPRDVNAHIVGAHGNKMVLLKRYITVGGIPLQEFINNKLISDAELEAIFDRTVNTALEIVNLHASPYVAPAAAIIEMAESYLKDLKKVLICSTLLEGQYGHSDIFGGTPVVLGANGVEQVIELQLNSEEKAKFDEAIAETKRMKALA
Sequence of Protein kinase 7 (PK7), Plasmodium falciparum 3D7 (PF3D7_0213400) (Q7YTF7 1-343): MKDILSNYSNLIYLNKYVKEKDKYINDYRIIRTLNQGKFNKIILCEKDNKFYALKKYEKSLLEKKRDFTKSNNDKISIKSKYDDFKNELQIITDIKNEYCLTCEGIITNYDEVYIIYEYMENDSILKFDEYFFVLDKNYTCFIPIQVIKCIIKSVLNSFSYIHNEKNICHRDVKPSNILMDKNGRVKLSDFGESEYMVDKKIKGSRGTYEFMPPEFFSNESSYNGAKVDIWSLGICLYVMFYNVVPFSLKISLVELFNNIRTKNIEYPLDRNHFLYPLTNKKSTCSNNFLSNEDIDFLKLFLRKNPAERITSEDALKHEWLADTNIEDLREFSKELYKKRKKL
Sequence of Calcium-dependent protein kinase 4 (Plasmodium falciparum (isolate 3D7)) (Q8IBS5 whole entry, looked up): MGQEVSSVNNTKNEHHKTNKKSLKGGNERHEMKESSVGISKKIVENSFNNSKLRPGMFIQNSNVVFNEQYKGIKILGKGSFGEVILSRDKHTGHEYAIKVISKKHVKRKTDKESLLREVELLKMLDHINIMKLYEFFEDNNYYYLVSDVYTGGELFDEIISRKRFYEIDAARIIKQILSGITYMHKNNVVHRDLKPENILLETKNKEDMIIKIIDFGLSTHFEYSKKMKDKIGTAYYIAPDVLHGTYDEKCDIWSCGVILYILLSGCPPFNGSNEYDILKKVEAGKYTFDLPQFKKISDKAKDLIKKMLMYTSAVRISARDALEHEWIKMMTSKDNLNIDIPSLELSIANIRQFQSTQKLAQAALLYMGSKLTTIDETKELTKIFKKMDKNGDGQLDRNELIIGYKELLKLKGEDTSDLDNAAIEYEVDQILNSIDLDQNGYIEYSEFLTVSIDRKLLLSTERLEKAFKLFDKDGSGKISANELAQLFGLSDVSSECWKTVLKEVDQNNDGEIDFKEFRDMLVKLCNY
Sequence of Calcium-dependent protein kinase 1 (Plasmodium falciparum (isolate 3D7)) (P62344 whole entry, looked up): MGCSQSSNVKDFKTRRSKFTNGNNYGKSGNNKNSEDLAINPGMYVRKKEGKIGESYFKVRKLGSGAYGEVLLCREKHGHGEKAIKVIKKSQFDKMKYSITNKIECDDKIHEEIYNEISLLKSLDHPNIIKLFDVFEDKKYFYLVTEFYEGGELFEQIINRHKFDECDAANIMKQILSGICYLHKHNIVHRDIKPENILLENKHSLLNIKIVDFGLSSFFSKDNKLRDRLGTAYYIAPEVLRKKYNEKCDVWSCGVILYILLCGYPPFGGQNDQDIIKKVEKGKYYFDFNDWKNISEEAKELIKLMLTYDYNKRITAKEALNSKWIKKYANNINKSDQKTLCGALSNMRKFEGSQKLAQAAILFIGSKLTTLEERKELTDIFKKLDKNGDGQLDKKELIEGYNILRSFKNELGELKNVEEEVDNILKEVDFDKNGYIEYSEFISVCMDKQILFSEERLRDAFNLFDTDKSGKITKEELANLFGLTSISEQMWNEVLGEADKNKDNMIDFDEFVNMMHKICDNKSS
Sequence of Plasmodium falciparum protein kinase 6 (PK6, PF3D7_1337100) (Q8IDW1 1-305): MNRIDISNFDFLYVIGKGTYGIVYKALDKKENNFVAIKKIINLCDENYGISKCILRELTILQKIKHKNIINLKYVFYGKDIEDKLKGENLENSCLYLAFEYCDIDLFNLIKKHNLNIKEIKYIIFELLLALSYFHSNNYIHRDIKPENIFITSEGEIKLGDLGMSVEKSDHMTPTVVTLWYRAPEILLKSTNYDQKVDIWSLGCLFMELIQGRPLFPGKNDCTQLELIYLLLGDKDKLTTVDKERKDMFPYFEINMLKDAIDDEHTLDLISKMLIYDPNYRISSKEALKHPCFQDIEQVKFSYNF

Take `CN(CCNCc1ccc(-c2cccc(-c3nc4ccccc4[nH]3)c2)cc1)S(C)(=O)=O`: the growth inhibition in experiment [1] was 29%; in experiment [4], 101% (active). Further, the results for the inhibition in experiment [2] and in experiment [3] were 9% and -2%, respectively. The result in experiment [5], in experiment [6], in experiment [7] and in experiment [8] was inactive.

As to `Cc1cc(NN=Cc2cccc([N+](=O)[O-])c2)c2ccccc2n1`, the growth inhibition is 98% (active) in experiment [1] and 101% (active) in experiment [4]. For the same molecule, the inhibition in experiment [2] was -9%; in experiment [3] it was 3%. The outcome in experiment [5], in experiment [6], in experiment [7] and in experiment [8] was inactive.

As for `O=C(N[C@H]1CCN(CCc2ccc(O[C@H]3CCNC3)c(Cl)c2)C1)c1ccc(Cl)c(Cl)c1`, the figures for the growth inhibition in experiment [1] and in experiment [4] were -1% and 101% (active), respectively. In addition, the values for the inhibition in experiment [2] and in experiment [3] were 26% and 2%, respectively. Moreover, the outcome in experiment [5], in experiment [6], in experiment [7] and in experiment [8] was inactive.

Take `CCOc1cc(C(=O)NCCCN2CCCCC2C)ccc1-c1nc2ccc(Cl)cc2[nH]1` (configuration not stated): the growth inhibition in experiment [1] is 0%; in experiment [4], 89% (active). For the same molecule, the inhibition was 2% in experiment [2] and -2% in experiment [3]. Moreover, the outcome in experiment [5], in experiment [6], in experiment [7] and in experiment [8] was inactive.

Turning to `COc1ccc(NC(=O)CCNc2cc(C)nc(NCCOc3ccccc3)n2)cc1`, the growth inhibition is 2% in experiment [1] and 96% (active) in experiment [4]. Further, the figures for the inhibition in experiment [2] and in experiment [3] were 0% and -1%, respectively. The outcome in experiment [5], in experiment [6], in experiment [7] and in experiment [8] was inactive.

For `CC(C)(C)c1nn(-c2ccc(Cl)cc2)c2[nH]c(=O)c(CNCc3cccs3)cc12`, the figures for the growth inhibition in experiment [1] and in experiment [4] were 77% (active) and 102% (active), respectively. In addition, the inhibition in experiment [2] is 5%; in experiment [3], 3%. The outcome in experiment [5], in experiment [6], in experiment [7] and in experiment [8] was inactive.

Turning to `CC(C)c1cc(Oc2c(I)cc(CCN=C(N)N)cc2I)ccc1O`, the growth inhibition in experiment [1] is 54% (active); in experiment [4], 98% (active). The inhibition in experiment [2] was 19%; in experiment [3], 3%. Besides, the result in experiment [5], in experiment [6], in experiment [7] and in experiment [8] was inactive.

Consider `COc1ccc(CN2CCCC(N3CC4(OC3=O)c3ccccc3-c3ccccc34)C2)c(O)c1` (configuration not stated), for which the results for the growth inhibition in experiment [1] and in experiment [4] were 34% and 92% (active), respectively. The figures for the inhibition in experiment [2] and in experiment [3] were 14% and 7%, respectively. The result in experiment [5], in experiment [6], in experiment [7] and in experiment [8] was inactive.

On to `Cc1cc(NN=CC=Cc2ccccc2)c2ccc(F)cc2n1`, for which the results for the growth inhibition in experiment [1] and in experiment [4] were 30% and 100% (active), respectively. The inhibition in experiment [2] is 14%; in experiment [3], -3%. In addition, the result in experiment [5], in experiment [6], in experiment [7] and in experiment [8] was inactive.

For the molecule `Nc1c2c(nc3ccc(Oc4ccc(Br)cc4Br)cc13)CCCC2`, the growth inhibition was 47% in experiment [1] and 99% (active) in experiment [4]. The inhibition was 33% in experiment [2] and 0% in experiment [3]. The outcome in experiment [5], in experiment [6], in experiment [7] and in experiment [8] was inactive.

As to `CN(C)CCCc1cc2c(cc1Cl)CCN2C(=O)Nc1ccc(-c2ccncc2)c2ccccc12`, the growth inhibition was -2% in experiment [1] and 94% (active) in experiment [4]. Also, the inhibition in experiment [2] is 4%; in experiment [3], -2%. In addition, the result in experiment [5], in experiment [6], in experiment [7] and in experiment [8] was inactive.

As for `COc1ccc(OCC(=O)Nc2cc(-c3nc4ccccc4[nH]3)ccc2Cl)cc1`, the growth inhibition in experiment [1] was 33%; in experiment [4] it was 94% (active). Further, the inhibition in experiment [2] is 18%; in experiment [3], -4%. Also, the outcome in experiment [5], in experiment [6], in experiment [7] and in experiment [8] was inactive.

For `Cc1cc2c3c(N)nc(N)nc3ccc2n1C(C)C`, the growth inhibition in experiment [1] is 0%; in experiment [4], 93% (active). Besides, the inhibition in experiment [2] was 70% (active); in experiment [3], 2%. The outcome in experiment [5], in experiment [6], in experiment [7] and in experiment [8] was inactive.

With `CCc1cc(C(=O)c2cccc(C)c2)c(NC(=O)CN2CCN(C(=O)c3ccco3)CC2)s1`, the growth inhibition in experiment [1] is 85% (active); in experiment [4] it was 91% (active). The results for the inhibition in experiment [2] and in experiment [3] were -13% and -5%, respectively. Besides, the result in experiment [5], in experiment [6], in experiment [7] and in experiment [8] was inactive.

Consider `O=C(CC1SC(N2N=C(c3cccs3)CC2c2ccccc2)=NC1=O)Nc1ccccc1F` (configuration not stated), for which the values for the growth inhibition in experiment [1] and in experiment [4] were 76% (active) and 87% (active), respectively. In addition, the inhibition was 9% in experiment [2] and -2% in experiment [3]. In addition, the outcome in experiment [5], in experiment [6], in experiment [7] and in experiment [8] was inactive.

Consider `CCCOC(=O)C1=C(C)NC2=C(C(=O)CC(c3ccc(OC)c(OC)c3)C2)C1c1cccc(O)c1` (configuration not stated), for which the values for the growth inhibition in experiment [1] and in experiment [4] were 99% (active) and 100% (active), respectively. For the same molecule, the inhibition in experiment [2] was -10%; in experiment [3], -2%. In addition, the outcome in experiment [5], in experiment [6], in experiment [7] and in experiment [8] was inactive.

`CCCCCN1CCCC(CNS(=O)(=O)c2cccc(C(=O)Nc3ccc(C(F)(F)F)cc3)c2)C1` (configuration not stated): the growth inhibition is 2% in experiment [1] and 96% (active) in experiment [4]. Also, the inhibition was 27% in experiment [2] and 4% in experiment [3]. Also, the outcome in experiment [5], in experiment [6], in experiment [7] and in experiment [8] was inactive.

Turning to `O=C(NC1CCCCC1)C(c1cccs1)N(CCc1ccccc1)C(=O)c1ccco1` (configuration not stated), the growth inhibition in experiment [1] is 63% (active); in experiment [4], 92% (active). Further, the results for the inhibition in experiment [2] and in experiment [3] were -10% and -1%, respectively. Also, the result in experiment [5], in experiment [6], in experiment [7] and in experiment [8] was inactive.

In the case of `O=C(Nc1ccc(Cn2ncc(N3CCCNCC3)c(Cl)c2=O)cc1)Nc1ccc(OCc2ccccc2)cc1`, the growth inhibition in experiment [1] is 32%; in experiment [4] it was 90% (active). Also, the inhibition in experiment [2] is 15%; in experiment [3], 5%. Further, the result in experiment [5], in experiment [6], in experiment [7] and in experiment [8] was inactive.
